From PubChem
An excerpt weighted towards active compounds, which were near 9% of everything screened.
HP1b chromo inh – HP1-beta chromodomain-methylated histone interaction inhibition | P83916 | AlphaScreen HP1-beta / biotin-H3K9me3 peptide binding | Potency, µM (series often up to 114 µM), for the others: top-dose activity change, negative = inhibition, actives largely listed as inhibitors | hit rate 0.56% among 390,000 | AID 540317; further: nearly all actives have a fitted effect of over 70% in size
Target sequence (P83916 whole entry, looked up): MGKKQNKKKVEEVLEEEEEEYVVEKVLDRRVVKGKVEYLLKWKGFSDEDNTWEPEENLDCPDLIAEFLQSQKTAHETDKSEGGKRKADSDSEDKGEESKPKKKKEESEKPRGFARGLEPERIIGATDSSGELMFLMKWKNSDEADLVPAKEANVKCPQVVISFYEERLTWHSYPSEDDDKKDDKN
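AlphaScreen: HP1-beta (50 nM) preformed 30 min with biotin-H3(1-18)K9me3 peptide (50 nM) in PBS pH 7.4, 0.01% Tween-20. Compound added for 30 min at RT, then streptavidin donor/nickel chelate acceptor beads (10 ug/mL) for 30 min.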
JMJD2A Tudor – JMJD2A Tudor domain (human) inhibition; O75164; AlphaScreen JMJD2A-Tudor / H3K4me3 peptide binding; Potency, µM (highest dose often 114 µM), without a hit: at the highest dose activity change, negative = inhibition, most hits filed as inhibitors; hit rate 4.4% among 390,000; AID 504339; further: on the % scale 0 is the no-effect control and ±100 the full control effect; nearly all actives have a fitted effect of over 50% in size
BAZ2B block – blocks human BAZ2B | hit rate 4.4% among 360,000 | Potency, µM (titrated, usually from 114 µM), for the others: at the highest dose activity change, negative = inhibition, actives largely listed as inhibitors | AlphaScreen BAZ2B-H3K14Ac peptide displacement | AID 504333 | Q9UIF8; further: on the % scale 0 is the no-effect control and ±100 the full control effect; nearly all actives have a fitted effect of over 60% in size
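BAZ2B (50 nM) with biotin-H3(5-23)K14Ac peptide (50 nM) in PBS pH 7.4, 0.01% Tween-20, preformed 30 min, then compound 30 min at room temperature; top concentration 110uM. AlphaScreen streptavidin donor/nickel chelate acceptor beads (10 ug/mL final), 20 min dark, signal read.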
G9a inh – inhibitors of human histone lysine methyltransferase G9a. Q96KQ7. G9a H3K9 monomethylation, AlphaScreen, 2 h. Potency, µM (series often up to 102 µM), without a hit: at the top dose activity, negative = inhibition, hits mostly inhibitors. hit rate 8.8% among 350,000; further: on the % scale 0 is the no-effect control and ±100 the full control effect; nearly all actives have a fitted effect of over 75% in size
Target sequence (Q96KQ7 913-1193 limits assumed): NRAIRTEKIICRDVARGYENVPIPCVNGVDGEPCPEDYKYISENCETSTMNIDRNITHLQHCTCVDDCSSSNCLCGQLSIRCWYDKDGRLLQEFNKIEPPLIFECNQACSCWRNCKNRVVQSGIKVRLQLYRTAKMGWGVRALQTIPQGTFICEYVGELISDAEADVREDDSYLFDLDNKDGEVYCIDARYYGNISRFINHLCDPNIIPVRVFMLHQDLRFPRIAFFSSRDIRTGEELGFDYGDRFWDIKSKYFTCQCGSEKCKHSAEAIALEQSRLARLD
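Using a bead-based AlphaScreen, monomethylated H3K9 product from 2 h room-temperature reactions (G9a 20 nM, peptide 500 nM, SAM 20 uM) was detected with 0.5 ug/mL rabbit anti-H3K9me1 antibody.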
12-LOX inh – blocks human arachidonate 12S-lipoxygenase; P18054; purified 12hLO, xylenol orange hydroperoxide absorbance; Potency, µM (doses to about 108 µM), for the others: at the highest dose activity change, negative = inhibition, usual class: inhibitors; hit rate 1.1% among 580,000; AID 1671190; further: on the % scale 0 is the no-effect control and ±100 the full control effect
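Hydroperoxide product was detected by ferrous iron/xylenol orange as the 573 to 405 nm absorbance ratio. Arachidonic acid at 40 uM (final) was turned over for 30 min at room temperature by 150 nM human 12hLO, pH 7.0 Hepes buffer, after 15 min compound preincubation.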
PLK1 PBD inh – inhibitors of human PLK1 polo-box domain binding; Potency, µM, for the others: max response, negative = inhibition, hits mostly inhibitors; hit rate 2.8% among 360,000; P53350; Plk1 PBD binding of FITC phosphopeptide, fluorescence polarization; AID 720504; further: series mostly up to about 57 µM; on the % scale 0 is the no-effect control and ±100 the full control effect; nearly all actives have a fitted effect of over 65% in size
Starred values were filed as active, the others as inactive; ? = inconclusive; . = not tested or not shown; [ ] = dose if it differs, or a comment. The call rests on the fitted dose curve; in most records, active means well fitted curve in the direction sought with a large enough effect; inconclusive means small, poorly fitted or top-dose-only effect, or another doubt; inactive means no such curve, though single readings can be large; an effect the other way counts as inactive or inconclusive. Potency means the concentration at half of the fitted maximal effect.

SMILES | HP1b chromo inh | JMJD2A Tudor | BAZ2B block | G9a inh | 12-LOX inh | PLK1 PBD inh
O=C(NCc1n[nH]c(=S)n1-c1cccc(C(F)(F)F)c1)c1ccc(S(=O)(=O)N2CCCCC2)cc1 | 29% | -11% | -14% | 8.9µM* | ? | -6%
COc1cc(NC(=S)N2CCN(C)CC2)c(OC)cc1Cl | 12% | 1% | -19% | 40µM* | -5% | 19µM*
CCc1ccccc1NC(=O)C1CCCN(S(=O)(=O)c2c(C)noc2C)C1 (stereo not given) | 20% | -8% | -2% | -6% | -22% | 1%
Cc1ccc(C2(O)CN(c3ccccc3C)C3=[N+]2CCS3)cc1 (stereo not given) | 33% | -20% | -9% | 32µM* | ? | 0%
N#Cc1c(SCC(=O)Nc2nccs2)sc2c(O)cc(=O)[nH]c12 | -5% | -35% | 16µM* | 32µM* | ? | ?
O=C(Nc1nc(-c2ccc(S(=O)(=O)N3CCCC3)cc2)cs1)C1COc2ccccc2O1 (stereo not given) | 3% | -12% | 7% | -8%[12.7 µM] | 0% | ?
Nc1c(C(=O)Nc2cccc(C(=O)O)c2)sc2nc3c(cc12)CCCC3 | 35% | -23% | -4% | 45µM* | ? | -4%
CN1CCN(C(=S)Nc2cc([N+](=O)[O-])ccc2Cl)CC1 | -4% | ? | -28% | 3.2µM* | ? | ?
CC(C)N(CCNCC(O)COc1ccc(C(C)(C)c2ccccc2)cc1)C(C)C (stereo not given) | -14% | 5.6µM* | 50µM* | 20µM* | ? | -1%
COc1ccc(CN2C(=O)c3ccccc3C2C(=O)NC2CCC(C)CC2)c(OC)c1 (stereo not given) | 16% | -11%[11.4 µM] | -16% | -6%[59 µM] | 0% | 24µM*
O=C(NNC(=O)c1cccc([N+](=O)[O-])c1)c1ccncc1 | 20% | -11%[57.1 µM] | 3% | -4%[0.501 µM] | 0% | -4%
CCOc1ccc(C(=O)c2cn(CC(=O)Nc3cc(OC)cc(OC)c3)c3ccc(F)cc3c2=O)cc1 | 26% | -33% | 89µM* | ? | -32% | .
Cc1ccc(C(=O)c2oc3ccc(Cl)cc3c2NC(=O)CN2CCN(C)CC2)cc1 | -9%[57 µM] | ? | 25µM* | 79µM* | 0% | -1%
O=C(O)C1CCCCC1C(=O)Nc1ccc(S(=O)(=O)N2CCCCCC2)cc1 (stereo not given) | ? | -10% | -11% | -12% | -7% | -6%
Cc1cc(C(c2ccc(Cl)cc2Cl)N2CCOCC2)c(NC(=O)c2ccco2)s1 (stereo not given) | . | . | . | . | -28% | .
COc1ccc2c(=O)c3c(=O)n(-c4ccc(C)cc4)c(-c4ccccc4)nc3oc2c1 | . | . | -3% | 10% | . | .
CCC(=O)N(Cc1ccco1)c1nc(-c2cc(OC)ccc2OC)cs1 | 11% | -20% | 5% | 4%[59 µM] | -2% | -5%
COc1ccc(-c2cc3c(=O)n(CCNC(=O)c4ccc(C)c(F)c4)ccn3n2)cc1 | . | . | . | . | 10% | .
CC(C)=CCC1=C(O)[C@](O)(CC=C(C)C)C(=O)C(C(=O)CC(C)C)=C1O | . | . | . | . | 88% | .
Cc1cc(Cl)c(O)c(-n2nc3ccccc3n2)c1 | 18% | -25%[11.4 µM] | 0% | . | ? | 24µM*
O=C(Nc1nc2ccc(S(=O)(=O)N3CCCC3)cc2s1)c1ccc(F)cc1 | 46% | -2% | 3% | -6%[59 µM] | 1% | .
Cc1cc(SCC(=O)c2ccccc2)nc(=O)[nH]1 | -7% | -31% | -22% | 22µM* | ? | ?
C=CCn1c(SCC(C)=O)nc2scc(-c3ccco3)c2c1=O | ? | 50µM* | 45µM* | 7.9µM* | ? | ?
COc1ccc2cc(C(=O)N3CCN(c4ccccc4F)CC3)[nH]c2c1 | 44% | -4% | -21% | -45% | ? | -1%
Cc1oc2ccccc2c1CC(=O)NCCCN(C)C | 59% | -21% | ? | 50µM* | ? | -5%
O=C1NN(c2ccc(F)cc2)C(=O)/C1=C\C=C\c1ccco1 | -35% | ? | -39% | ? | 45µM* | -20%
